Test results published in PubChem BioAssay.

assay: CREB reporter modulators without forskolin, primary screen, cell-based, PC12, CRE-LacZ reporter, unstimulated (AID 1145); conditions: no forskolin, luminescence, 4.5 h, higher = more signal, called active from +8 up or from −8 down

z-score, inactive:
C=C(COC)/C(=C/C[C@@H](OC(C)=O)c1cccc(OCCO)c1)c1cc(C(=O)OC)ccc1OC 4.69, CC(C)(C)OC(=O)CC[C@]1(C(=O)NCCN2CCOCC2)N=C(c2ccc(OCCCO)cc2)O[C@H]1c1ccccc1CN=[N+]=[N-] 1.57, CC(=O)NCCCC[C@@H]1NC(=O)[C@@H]2C[C@H](C(=O)NCCCCCCN(C)C)[C@H](c3ccc(O)cc3)N2C1=O 0.0043, Cc1ccc(S[C@]2(C(=O)O)CC(=O)N(Cc3ccccc3)[C@@H]2c2ccc(CO)cc2)cc1 -0.412, O=C1c2ccccc2[C@](Cc2ccccc2I)(C(=O)NCC(F)(F)F)[C@H](c2ccc(CO)cc2)N1Cc1ccccc1C(F)(F)F -0.438, O=C1OCCC=C[C@H]2OC34C=CCN(Cc5ccccc5)C(=O)[C@H]3N(CCO)C(=O)[C@@H]4C12 (some centres undefined) -0.899, C=CCNC(=O)[C@H]1[C@@H]2C(=O)O[C@@H](c3ccccc3)[C@@H](c3ccccc3)N2[C@@H](c2ccccc2OCCO)[C@]12C(=O)N(C(=O)OCCOC)c1ccc(C#CCC(C(=O)OC)C(=O)OC)cc12 0.775, COc1ccc([Si](C)(C)[C@H]2[C@H](CC(=O)N3Cc4ccccc4C[C@H]3CO)O[C@@]3(C(=O)N(Cc4cccc(N5CCOC5=O)c4)c4ccccc43)[C@@H]2C)cc1 5.51, CC(C)N1CC=CC23O[C@@H]4/C=C\CCCOC(=O)C4[C@H]2C(=O)N(CCO)[C@@H]3C1=O (some centres undefined) -0.358
